# Experimental data as given in PubChem BioAssay (NCI).
# The panel holds about 83,000 compounds, 20% with a hit somewhere; the sample as a whole holds those more often.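 For each line, cells grew in 96-well plates with the test compound present at a single concentration for 48 hours.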 Calls of active or inactive are those of the source. How the source made its calls: active means growth percent below 10; inactive means the rest.
# Test system: IGROV1 ovarian
# Experiment: NCI-60 one-dose screen, 48 h (100 = growth as untreated, 0 = no growth, -100 = all killed)
# Conditions: 10 µM unless noted
row,Structure (SMILES),growth
1,C=C1CCC[C@]2(C)CCC[C@H](C)[C@@H](OC(C)=O)[C@@H]3OC(=O)C(=C)[C@@H]3C[C@H]1O2,81.8% (inactive)
2,Cc1cc(N)n(S(=O)(=O)c2oc(-c3ccccc3)nc2C#N)n1,97.9% (inactive)
3,COc1ccc(-c2cc3c(OC)c(OC)c(OC)cc3oc2=O)cc1,61.6% (inactive)
4,COc1ccc(OC)c(C2OC(c3ccc4ccccc4c3O)=NN2C(C)=O)c1 (centres undefined),75.8% (inactive)
5,Cc1ccc(NS(=O)(=O)c2cc(C)ccc2C)cc1,53.8% (inactive)
6,COc1cc(-c2nn(-c3cccc(NC(=O)c4ccccc4)c3)cc2-c2ccncc2)ccc1Cl,47.4% (inactive)
7,O=C(Nc1cccc(-n2cc(-c3ccncc3)c(-c3ccc(Cl)c(O)c3)n2)c1)Nc1ccc(Cl)c(Cl)c1,28.7% (inactive)
8,O=S(=O)(NCCNc1nccc(-c2c(-c3cccc(O)c3)nc3sccn23)n1)c1ccc(F)cc1,63.7% (inactive)
9,O=C(Nc1ccc2c(c1)OCCO2)C(=O)c1c[nH]c2ccccc12,44.5% (inactive)
10,CCCCCCCC/C=C/CCCCCCCC1=NC(C)(C)CN1C(C)(C)CO,1.53% (active)
11,COc1ccc(-n2c(=S)sc3c(Cl)nc(C)nc32)c(OC)c1,-17.3% (active)
12,CCOC(=O)c1cn2c3c(cc(C)cc3c1=O)C(=O)/C(=C/c1ccccc1)C2,93.2% (inactive)
13,CN(C)CC(C(=O)c1ccccc1)c1ccccc1 (centres undefined),48.6% (inactive)
14,NC(=O)CCCN1C/C(=C\c2ccccc2)C(=O)c2ccccc21,102% (inactive)
15,COc1ccc(Nc2nn3c(C)cc(C)nc3c2C(=O)Nc2ccc(C)cc2)c(OC)c1,97.1% (inactive)
16,COc1cc(-c2nn(-c3cccc(NC(=O)c4ccc(Cl)c(C(F)(F)F)c4)c3)cc2-c2ccncc2)ccc1Cl,48.9% (inactive)
17,COc1cc(-c2nc(-c3nc4ccc(Cl)cc4[nH]3)cc3c2[nH]c2ccccc23)cc(OC)c1OC,52.6% (inactive)
18,Cc1c(C(N)=O)sc2c1c(=O)n(Cc1ccccc1)c1nnc(Nc3ccccc3)n21,104% (inactive)
19,O=c1c2sc3ncccc3c2nnn1-c1ccccc1,106% (inactive)
20,CCCCCCCC[C@@H](O)CC(=O)N[C@@H](CC(N)=O)C(=O)N[C@@H](CCC(N)=O)C(=O)N[C@@H](CC(=O)c1cc(C)cc(O)c1C(=O)c1c(O)cccc1O)CC(C)C,15.1% (inactive)
21,COc1cc(/C(C#N)=C/c2ccc3c(c2OC)OCO3)cc2c1OCO2,37.7% (inactive)
22,COc1ccc(Nc2[nH]n3c(=O)cc(C)nc3c2C(N)=O)c(OC)c1,107% (inactive)
23,Fc1ccc(Nc2nc(NCCNc3ccnc4cc(Cl)ccc34)nc(N3CCOCC3)n2)cc1,75.5% (inactive)
24,CN(C)c1oc(C2OC2c2ccccc2)nc1C#N (centres undefined),90.6% (inactive)

# Test system: OVCAR-3 ovarian
# Experiment: as above
# Conditions: 10 µM unless noted
row,Structure (SMILES),growth
1,COc1ccc(-c2c(N)n[nH]c2-c2cc3c(c(OC)c2OC)OCO3)cc1,108% (inactive)
2,COc1cc(-c2nn(-c3cccc(NC(=O)c4cccc(C(F)(F)F)c4)c3)cc2-c2ccncc2)ccc1Cl,-25.6% (active)
3,Clc1ccc(-c2nc3ccccc3s2)cc1Cl,92.7% (inactive)
4,Fc1ccc(CNCCNc2ncnc3c2cnn3-c2ccccc2)cc1,109% (inactive)
5,COc1ccc(-n2c(=O)sc3c(Cl)nc(C)nc32)c(OC)c1,68.8% (inactive)
6,Cn1c(=O)c2[nH]c(C3CC=CCC3)nc2n(C)c1=O (centres undefined),105% (inactive)
7,COc1ccc(C2C=C(c3ccc(N)cc3)N=C3SC=CN32)cc1OC (centres undefined),107% (inactive)
8,O=S(=O)(NCCNc1nccc(-c2c(-c3ccc(O)cc3)nc3sccn23)n1)c1cccc2ccccc12,117% (inactive)
9,O=S(=O)(NCCNc1nccc(-c2c(-c3ccc(F)cc3)nc3sccn23)n1)c1ccc(F)cc1,90.1% (inactive)
10,COc1ccc(/C=C2\CN(Cc3cn(CCNc4ccnc5cc(Cl)ccc45)nn3)C/C(=C\c3ccc(OC)c(OC)c3)C2=O)cc1OC,-13.9% (active)
11,Cc1ccc(S(=O)(=O)c2nc(-c3ccccc3)oc2S(C)(=O)=O)cc1,-86.8% (active)
12,COc1ccc(C2=Nn3c(nnc3-n3nc(C)cc3C)SC2)cc1,-47.9% (active)
13,Cc1ccc(S(=O)(=O)NCCNc2nccc(-c3c(-c4ccc(O)cc4)nc4sccn34)n2)cc1,110% (inactive)
14,C=C1CCC[C@]2(C)CCC[C@H](C)[C@@H](OC(C)=O)[C@@H]3OC(=O)C(=C)[C@@H]3C[C@H]1O2,47.9% (inactive)
15,Cc1cc(N)n(S(=O)(=O)c2oc(-c3ccccc3)nc2C#N)n1,89.9% (inactive)
16,COc1ccc(-c2cc3c(OC)c(OC)c(OC)cc3oc2=O)cc1,5.53% (active)
17,COc1ccc(OC)c(C2OC(c3ccc4ccccc4c3O)=NN2C(C)=O)c1 (centres undefined),52.4% (inactive)
18,Cc1ccc(NS(=O)(=O)c2cc(C)ccc2C)cc1,3.62% (active)

row,Structure (SMILES),growth
1,COc1cc(-c2nn(-c3cccc(NC(=O)c4ccccc4)c3)cc2-c2ccncc2)ccc1Cl,0.0228% (active)
2,O=C(Nc1cccc(-n2cc(-c3ccncc3)c(-c3ccc(Cl)c(O)c3)n2)c1)Nc1ccc(Cl)c(Cl)c1,-4.74% (active)
3,O=S(=O)(NCCNc1nccc(-c2c(-c3cccc(O)c3)nc3sccn23)n1)c1ccc(F)cc1,86.8% (inactive)
4,O=C(Nc1ccc2c(c1)OCCO2)C(=O)c1c[nH]c2ccccc12,-45.1% (active)
5,CCCCCCCC/C=C/CCCCCCCC1=NC(C)(C)CN1C(C)(C)CO,55.4% (inactive)
6,COc1ccc(-n2c(=S)sc3c(Cl)nc(C)nc32)c(OC)c1,-20.7% (active)
7,CCOC(=O)c1cn2c3c(cc(C)cc3c1=O)C(=O)/C(=C/c1ccccc1)C2,96.7% (inactive)
8,CN(C)CC(C(=O)c1ccccc1)c1ccccc1 (centres undefined),-92.6% (active)
9,NC(=O)CCCN1C/C(=C\c2ccccc2)C(=O)c2ccccc21,109% (inactive)
10,COc1ccc(Nc2nn3c(C)cc(C)nc3c2C(=O)Nc2ccc(C)cc2)c(OC)c1,105% (inactive)
11,COc1cc(-c2nn(-c3cccc(NC(=O)c4ccc(Cl)c(C(F)(F)F)c4)c3)cc2-c2ccncc2)ccc1Cl,19.5% (inactive)
12,COc1cc(-c2nc(-c3nc4ccc(Cl)cc4[nH]3)cc3c2[nH]c2ccccc23)cc(OC)c1OC,82.8% (inactive)
13,Cc1c(C(N)=O)sc2c1c(=O)n(Cc1ccccc1)c1nnc(Nc3ccccc3)n21,115% (inactive)
14,O=c1c2sc3ncccc3c2nnn1-c1ccccc1,112% (inactive)
15,COc1cc(/C(C#N)=C/c2ccc3c(c2OC)OCO3)cc2c1OCO2,-36% (active)
16,Fc1ccc(Nc2nc(NCCNc3ccnc4cc(Cl)ccc34)nc(N3CCOCC3)n2)cc1,85.1% (inactive)
17,CN(C)c1oc(C2OC2c2ccccc2)nc1C#N (centres undefined),105% (inactive)
